# Only some compounds are listed: those with a hit (about 5.7% of all), similar ones and a draw of the others.
# KDM4E inh = blocks human JMJD2E demethylase activity; JMJD2E catalytic domain, FDH-coupled NADH fluorescence (FDH is formaldehyde dehydrogenase); Potency, µM (doses to about 57.1 µM), inactives show at the highest dose activity change, negative = inhibition, hits mostly inhibitors; 230,000 compounds, 1.6% hits; AID 2147; active means well fitted inhibition curve with a large enough effect, not every such curve was filed as active; inconclusive means small, poorly fitted or top-dose-only effect, or another doubt; inactive means no such curve, though single readings can be large or run the other way;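 further: potency means the concentration at half of the fitted maximal effect; 0% = wells with enzyme and -100% = buffer wells without enzyme; nearly all actives have a fitted effect of over 50% in size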
# Target sequence (B2RXH2 1-337 limits assumed): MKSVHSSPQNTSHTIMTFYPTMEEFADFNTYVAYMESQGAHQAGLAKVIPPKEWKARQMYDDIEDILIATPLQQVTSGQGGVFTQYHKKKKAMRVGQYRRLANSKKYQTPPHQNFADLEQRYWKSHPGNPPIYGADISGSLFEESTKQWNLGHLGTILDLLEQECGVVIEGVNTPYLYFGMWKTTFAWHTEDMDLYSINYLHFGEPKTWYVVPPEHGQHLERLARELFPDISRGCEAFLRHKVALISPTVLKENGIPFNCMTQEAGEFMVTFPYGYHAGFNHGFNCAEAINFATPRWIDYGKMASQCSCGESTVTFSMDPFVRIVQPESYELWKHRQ
# HP1b binding inh = inhibitors of HP1-beta chromodomain binding to methylated histone tails; P83916; AlphaScreen HP1-beta / biotin-H3K9me3 peptide binding; 390,000 compounds, 0.56% hits; Potency, µM (doses to about 114 µM), without a hit: at the top dose activity change, negative = inhibition, hits mostly inhibitors; further: potency means the concentration at half of the fitted maximal effect; nearly all actives have a fitted effect of over 70% in size
# Target sequence (P83916 whole entry, looked up): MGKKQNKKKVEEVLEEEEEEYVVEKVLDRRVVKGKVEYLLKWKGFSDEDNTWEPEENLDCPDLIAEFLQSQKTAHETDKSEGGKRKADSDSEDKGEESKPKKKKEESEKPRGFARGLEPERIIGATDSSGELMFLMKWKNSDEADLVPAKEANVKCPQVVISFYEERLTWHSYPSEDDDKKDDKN
#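 HP1-beta protein (50 nM final) preincubated 30 min at room temperature with biotinylated H3(1-18)K9me3 peptide (50 nM) in PBS pH 7.4, 0.01% Tween-20, then compound added for 30 min. AlphaScreen streptavidin donor/nickel chelate acceptor beads (10 ug/mL final), 30 min dark, luminescence read.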
# BAZ2B inh = BAZ2B (human) inhibition | AlphaScreen BAZ2B-H3K14Ac peptide displacement | Potency, µM (series often up to 114 µM), for inactives: at the highest dose activity change, negative = inhibition, actives largely listed as inhibitors | 360,000 compounds, 4.4% hits; further: potency means the concentration at half of the fitted maximal effect; on the % scale 0 is the no-effect control and ±100 the full control effect; nearly all actives have a fitted effect of over 60% in size
#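 AlphaScreen displacement of biotin-H3(5-23)K14Ac peptide (50 nM final) from BAZ2B (50 nM final) in PBS pH 7.4, 0.01% Tween-20; complex preformed 30 min RT, then compounds (top 110 uM) 30 min RT, beads 20 min dark.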
# PI5P4Ka inh = PI5P4K alpha (human) kinase inhibition; P48426; PI5P4Kalpha enzyme, ADP-Glo luminescence, 60 min; stronger effect = lower value; max response, %; 330,000 compounds, 1.2% hits; AID 652105; active means max response of -50% or lower; inconclusive means between -30% and -50%; inactive means -30% or higher; further: value at the top dose of about 77 µM; on the % scale 0 is the no-effect control and ±100 the full control effect
#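 Single end-point luminescence (ADP-Glo) quantified ADP from PI5P4Kalpha turnover; ATP 5 microM final, 1 h at RT, 0.1% CHAPS and 0.28 mM EGTA in HEPES pH 7.4.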
# JMJD2A Tudor = JMJD2A Tudor domain (human) inhibition. 390,000 compounds, 4.4% hits. Potency, µM (titrated, usually from 114 µM), for the others: at the highest dose activity change, negative = inhibition, hits mostly inhibitors. O75164. AlphaScreen JMJD2A-Tudor / H3K4me3 peptide binding. AID 504339; further: potency means the concentration at half of the fitted maximal effect; on the % scale 0 is the no-effect control and ±100 the full control effect; nearly all actives have a fitted effect of over 50% in size
# L3MBTL1 block = L3MBTL1 (human) inhibition; Potency, µM (top dose mostly 57.1 µM), inactives show at the top dose activity, negative = inhibition, hits mostly inhibitors; Q9Y468; AlphaScreen L3MBTL1–H3K9me1 peptide binding; 230,000 compounds, 0.66% hits; AID 485360; further: potency means the concentration at half of the fitted maximal effect; on the % scale 0 is the no-effect control and ±100 the full control effect; nearly all actives have a fitted effect of over 60% in size
#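 First, the protein-peptide complex forms for 30 min at room temperature (L3MBTL1 50 nM, biotinylated H3K9me1 peptide 75 nM). Next, compounds are pin-transferred and incubated 30 min. Finally, AlphaScreen beads are added and read after 30 min.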
# * = called active by the depositor; ? = inconclusive; . = no result given; [ ] = another dose, or the depositor's remark. Unless noted, the call rests on the fitted dose curve; in most records, active means well fitted inhibition curve with a large enough effect; inconclusive means small, poorly fitted or top-dose-only effect; inactive means no such curve, though single readings can be large or run the other way.
SMILES,KDM4E inh,HP1b binding inh,BAZ2B inh,PI5P4Ka inh,JMJD2A Tudor,L3MBTL1 block
CCOc1ccc(CN2C(=O)c3ccccc3Sc3ccc(C(=O)NCCCN4CCOCC4)cc32)cc1,.,-4%,79µM*,-2,-33%,.
Oc1c(N=Nc2ccccn2)ccc2ccccc12,?,5µM*,3.2µM*,-10,2.8µM*,11µM*
CC(=O)c1ccc(NS(=O)(=O)c2ccc3[nH]c4c(c3c2)CCCC4)cc1,.,-12%,79µM*,.,?,.
COC(=O)C1=C(C(=O)OC)[C@@H]2N(C)c3ccc(OC)cc3[C@@]23C[C@@H](C(=O)OC)N(S(=O)(=O)c2ccc(C)cc2)C3=N1,10%[11.4 µM],.,.,.,.,.
COc1cccc(CNC(=O)COc2cc(=O)n(C)c3ccccc23)c1,.,30%,-5%,.,-11%,.
CN(C)S(=O)(=O)c1cccc(-n2sc3ccccc3c2=O)c1,3.5µM*,-12%,4.5µM*,-91*,14µM*,0%
Cc1ccc(CNC(=O)Cn2c(=O)cc(C(F)(F)F)c3c(C)nn(C)c32)cc1,.,-20%,-2%,.,-17%,.
O=C1CCCCC1Sc1nnc(Cc2cccs2)n1CCc1ccccc1 (configuration not stated),-4%,-23%,-8%,-30,79µM*,-9%
Cc1ccc2c(c1)C1CN(C)CCC1N2Sc1ccccc1[N+](=O)[O-] (configuration not stated),-12%,?,16µM*,-3,32µM*,.
COc1ccccc1NC(=O)CSC1=Nc2ccccc2N=C(c2ccc(F)cc2)C1,.,5%[57 µM],?,.,-32%,.
CC[n+]1ccc(/C=C/c2ccc(N(C)C)cc2)c2ccccc21,?,18µM*,10µM*,?,22µM*,25µM*
CCn1nc(C)c(CCN(C)C(=O)Nc2cc(Cl)ccc2C)c1C,.,40%,-14%,.,1%,.
OC(CN1CCN(Cc2ccc3c(c2)OCO3)CC1)c1c[nH]c2ccccc12 (configuration not stated),1%,2%,0%,-3,-25%,2%
COc1ccc(CN(Cc2ccccc2)C(=O)COC(C)=O)cc1COc1ccc(NC(C)=O)cc1,.,9%,.,.,-31%,.
CC(C)[C@H](NC(=O)c1ccc(F)cc1)C(=O)NC1=NCCS1,13%,19%,0%,-3,18µM*,4%
O=C1NN(c2ccccc2)C(=O)/C1=C/c1ccc(Sc2ccc(Cl)cc2)o1,-11%,-8%[57 µM],-36%,?,?,.
COCCCn1c(-c2ccccc2Cl)n[nH]c1=S,0%,22%,-1%,-3,7.9µM*,.
CCN(Cc1ccccc1)S(=O)(=O)c1ccc(C(=O)N(CCCN(C)C)c2nc3cc4c(cc3s2)OCCO4)cc1,.,?,35µM*,1,45µM*,-13%
CC(=O)Nc1n[nH]c(=S)s1,.,?,.,-86*,5µM*,.
CCOc1ccccc1CNC(=O)c1cc2c(=O)n(Cc3cccnc3)ccc2nc1C,.,22%,-17%,.,-18%,.
Cc1[nH]nc2c1C(c1ccc(O)cc1)C1=C(CC(C)(C)CC1=O)N2 (configuration not stated),?,21%,-6%,-13,-3%,.
O=C1NC(=NCc2ccccc2)S/C1=C/c1ccc(O)cc1,-1%,-13%,?,-4,-21%,-4%
CCOC(=O)c1ccc(N2C(=O)C3C(C2=O)C(C(=O)c2ccc(Cl)cc2)N2CCCC32)cc1 (configuration not stated),?,32%,50µM*,-23,-33%,.
CSc1nccc(-c2nn(-c3ccc(C)cc3)ccc2=O)n1,?,-6%,25µM*,-4,56µM*,.
Cn1cccc1/C=N/N1CCN(Cc2ccccc2Cl)CC1,-19%,?,35µM*,-4,50µM*,?
SMILES,KDM4E inh,HP1b binding inh,BAZ2B inh,PI5P4Ka inh,JMJD2A Tudor,L3MBTL1 block
COc1ccc2c(c1)C=C([C@@H]1C[C@H]3CN(c4ccccc4)C(=O)[C@]34CCCN14)CO2,-14%,-13%,-26%,5,?,-27%
Cc1[nH]n(-c2ccccc2)c(=O)c1/C=N\NC(=O)C1COc2ccccc2O1 (configuration not stated),?,19%,71µM*,-9,?,-5%
CC[n+]1c(/C=C/Nc2ccccc2)oc2ccc(OC)cc21,?,48%,-6%,2,10%,2%
O=C1CS/C(=N/N=C2CCCC2)N1,3%,27%,79µM*,0,-13%,.
C#CCOCCOCCOCCNc1nc(N2CCN(C(=O)CCCCCCCCCCNC(=O)[C@H](CCCCN)n3cc(CCCC(=O)O)nn3)CC2)nc(N2CCN(C(=O)CCCCCCCCCCNC(=O)[C@@H]([C@H](C)O)n3cc(C)nn3)CC2)n1,.,-6%,-31%,-11,?,7%
O=C(CCC1CCCN(C(=O)CC2=CCCCC2)C1)N1CCN(c2ccccn2)CC1 (configuration not stated),?,-17%,-3%,?,14µM*,-6%
CCN1CCCC1CNCc1ccc(OCc2ccc(Cl)nc2)c(OC)c1 (configuration not stated),15%,26%,-38%,2,-8%,4%
Cc1ccc(OCCCCCN2CCOCC2)c(Cl)c1,.,50µM*,.,-1,22µM*,.
CS(=O)(=O)c1ccc(S(=O)CC(=O)Oc2ccc(Cl)cc2)c([N+](=O)[O-])c1 (configuration not stated),3.2µM*,9%,-2%,-9,-5%,.
CC(=O)c1ccc(S(=O)(=O)N2CCN(S(=O)(=O)c3ccccc3C(F)(F)F)CC2)cc1,.,23%,7%,-6,-16%,.
CCN(CC)c1ccc(/C=N/N2CCN(Cc3ccccc3)CC2)c(O)c1,-21%,-77%,13µM*,13,14µM*,-3%
Cc1ccc2oc(=O)c3cc(C(=O)Nc4ccc(F)cc4F)sc3c2c1,.,36%,-4%,.,5%,.
CC[C@H](NC(C)C)[C@H](O)c1ccc(O)c(O)c1,11µM*,.,.,.,.,.
COc1ccc(OC)c(/C=C2\SC(=S)N(Cc3cccnc3)C2=O)c1,0%,-4%,?,1,-31%,-3%
Cc1nnsc1C(=O)N/N=C/c1ccc2ccccc2c1O,22µM*,13%,1.4µM*,?,?,2µM*
O=C1CSC(=S)N1c1cccc(Cl)c1,.,23%,-21%,-7,-13%,.
O=C(C[n+]1cccc2ccccc21)c1ccc([N+](=O)[O-])cc1,-2%,-17%,-31%,-65*,28µM*,-14%
O=C1CCCC2=C1C(c1cccs1)Nc1ccc3ncccc3c12 (configuration not stated),?,4%,-21%,.,-17%,1%
Cc1nn(-c2ccc(N3CCCCC3)nn2)c(C)c1CCC(=O)Nc1ccc(F)cc1F,.,111%,5%,.,-22%,.
CC1CCC(N2CCN(S(=O)(=O)Cc3ccccc3)CC2)CC1 (configuration not stated),.,71µM*,50µM*,-1,22µM*,.
COc1cc2c(cc1OC)C(COc1ccc3c(C)cc(=O)oc3c1)N(C(=O)c1cccc(C)c1)CC2 (configuration not stated),.,19%,1%,.,-12%,.

# Screens: PubChem BioAssay, National Center for Advancing Translational Sciences (NCATS)
